Laboratory results taken from the supplement of paper PMC8975748.
Counter-ions that a name gives are not always drawn. ± gives the standard deviation of the averaged measurements.

Assays:
[1] = system: Saccharomyces cerevisiae BY4741 SeMeCo community; experiment: mean cell size (pixel area) (pixels); higher = larger cells; details: 10 µM; 24 h; SM minimal medium
Method in brief: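 Harmony analysis of automated confocal images of paraformaldehyde-fixed yeast gave the mean cell pixel area per well. The yeast was a Saccharomyces cerevisiae BY4741 community carrying four plasmids, each with a fluorescent marker and each complementing one auxotrophy, incubated for 24 h in SM medium containing drug at a final 10 µM in 384-well plates. Results are averaged over 3 replicates. Same SeMeCo high-content imaging drug screen: Selleck FDA-approved drugs at 10 µM, 24 h in SM medium, 384-well plates, 3 replicates.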

[2] = system: Saccharomyces cerevisiae BY4741 SeMeCo community; experiment: z-score of subpopulation abundance vs DMSO median, subpopulation auxotrophic for M; higher = larger share of this subpopulation than in DMSO controls; details: 10 µM; 24 h; SM minimal medium; subpopulation (auxotrophy): M
Method in brief: (§1)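 Subpopulation abundance was reported as a z-score against the median of vehicle wells. The Saccharomyces cerevisiae BY4741 community, carrying four plasmids that each restored one auxotrophy and encoded a distinct fluorescent protein, was grown 24 h in minimal SM medium in 384-well plates holding library drugs at 10 µM final. Cells were paraformaldehyde-fixed and imaged by automated confocal microscopy, with single-auxotroph fluorescent strains used for thresholds and autofluorescence correction.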

[3] = system: Saccharomyces cerevisiae BY4741 SeMeCo community; experiment: z-score of subpopulation abundance vs DMSO median, subpopulation auxotrophic for L; higher = larger share of this subpopulation than in DMSO controls; details: 10 µM; 24 h; SM minimal medium; subpopulation (auxotrophy): L
Method in brief: as §1

[4] = system: Saccharomyces cerevisiae BY4741 SeMeCo community; experiment: z-score of subpopulation abundance vs DMSO median, subpopulation auxotrophic for U; higher = larger share of this subpopulation than in DMSO controls; details: 10 µM; 24 h; SM minimal medium; subpopulation (auxotrophy): U
Method in brief: as §1

[5] = system: Saccharomyces cerevisiae BY4741 SeMeCo community; experiment: z-score of subpopulation abundance vs DMSO median, subpopulation auxotrophic for H; higher = larger share of this subpopulation than in DMSO controls; details: 10 µM; 24 h; SM minimal medium; subpopulation (auxotrophy): H
Method in brief: as §1

[6] = system: Saccharomyces cerevisiae BY4741 SeMeCo community; experiment: z-score of subpopulation abundance vs DMSO median, subpopulation auxotrophic for LU; higher = larger share of this subpopulation than in DMSO controls; details: 10 µM; 24 h; SM minimal medium; subpopulation (auxotrophy): LU
Method in brief: as §1

[7] = system: Saccharomyces cerevisiae BY4741 SeMeCo community; experiment: z-score of subpopulation abundance vs DMSO median, subpopulation auxotrophic for LM; higher = larger share of this subpopulation than in DMSO controls; details: 10 µM; 24 h; SM minimal medium; subpopulation (auxotrophy): LM
Method in brief: as §1

[8] = system: Saccharomyces cerevisiae BY4741 SeMeCo community; experiment: z-score of subpopulation abundance vs DMSO median, subpopulation auxotrophic for HM; higher = larger share of this subpopulation than in DMSO controls; details: 10 µM; 24 h; SM minimal medium; subpopulation (auxotrophy): HM
Method in brief: as §1

[9] = system: Saccharomyces cerevisiae BY4741 SeMeCo community; experiment: z-score of subpopulation abundance vs DMSO median, subpopulation auxotrophic for HU; higher = larger share of this subpopulation than in DMSO controls; details: 10 µM; 24 h; SM minimal medium; subpopulation (auxotrophy): HU
Method in brief: as §1

[10] = system: Saccharomyces cerevisiae BY4741 SeMeCo community; experiment: z-score of subpopulation abundance vs DMSO median, subpopulation auxotrophic for HL; higher = larger share of this subpopulation than in DMSO controls; details: 10 µM; 24 h; SM minimal medium; subpopulation (auxotrophy): HL
Method in brief: as §1

[11] = system: Saccharomyces cerevisiae BY4741 SeMeCo community; experiment: z-score of subpopulation abundance vs DMSO median, subpopulation auxotrophic for HLU; higher = larger share of this subpopulation than in DMSO controls; details: 10 µM; 24 h; SM minimal medium; subpopulation (auxotrophy): HLU
Method in brief: as §1

[12] = system: Saccharomyces cerevisiae BY4741 SeMeCo community; experiment: z-score of subpopulation abundance vs DMSO median, subpopulation auxotrophic for HUM; higher = larger share of this subpopulation than in DMSO controls; details: 10 µM; 24 h; SM minimal medium; subpopulation (auxotrophy): HUM
Method in brief: as §1

[13] = system: Saccharomyces cerevisiae BY4741 SeMeCo community; experiment: z-score of subpopulation abundance vs DMSO median, subpopulation auxotrophic for LUM; higher = larger share of this subpopulation than in DMSO controls; details: 10 µM; 24 h; SM minimal medium; subpopulation (auxotrophy): LUM
Method in brief: as §1

[14] = system: Saccharomyces cerevisiae BY4741 SeMeCo community; experiment: z-score of subpopulation abundance vs DMSO median, subpopulation auxotrophic for HLUM; higher = larger share of this subpopulation than in DMSO controls; details: 10 µM; 24 h; SM minimal medium; subpopulation (auxotrophy): HLUM
Method in brief: as §1

[15] = system: Saccharomyces cerevisiae BY4741 SeMeCo community; experiment: z-score of prototroph abundance vs DMSO median; higher = larger share of this subpopulation than in DMSO controls; details: 10 µM; 24 h; SM minimal medium; subpopulation (auxotrophy): Prototroph
Method in brief: as §1

[16] = system: Saccharomyces cerevisiae BY4741 SeMeCo community; experiment: z-score of subpopulation abundance vs DMSO median, subpopulation auxotrophic for UM; higher = larger share of this subpopulation than in DMSO controls; details: 10 µM; 24 h; SM minimal medium; subpopulation (auxotrophy): UM
Method in brief: as §1

| SMILES | mean cell size [1] | z-score of subpopulation abundance [2] | z-score of subpopulation abundance [3] | z-score of subpopulation abundance [4] | z-score of subpopulation abundance [5] | z-score of subpopulation abundance [6] | z-score of subpopulation abundance [7] | z-score of subpopulation abundance [8] | z-score of subpopulation abundance [9] | z-score of subpopulation abundance [10] | z-score of subpopulation abundance [11] | z-score of subpopulation abundance [12] | z-score of subpopulation abundance [13] | z-score of subpopulation abundance [14] | z-score of prototroph abundance [15] | z-score of subpopulation abundance [16] |
| --- | --- | --- | --- | --- | --- | --- | --- | --- | --- | --- | --- | --- | --- | --- | --- | --- |
| Cc1ccnc(NS(=O)(=O)c2ccc(N)cc2)n1 [Sulfamerazine] | 12.5 ± 0.16 | 1.32 | 1.54 | -0.62 | 0.49 | 0.43 | 0.88 | 2 | -0.3 | 0.86 | 0.89 | 0.76 | 0.98 | 0.45 |  |  |
| CCN(CC)C(=O)[C@@]1(c2ccccc2)C[C@H]1CN [Levomilnacipran Hydrochloride] | 12.1 ± 0.27 | -0.27 | -1.78 | 1.27 | -0.22 | -0.02 | -1.21 |  | 1.07 |  | -0.95 | -0.17 |  |  | -0.02 | 0.93 |
| O=C(O)c1cc(=O)c2c(OCC(O)COc3cccc4oc(C(=O)O)cc(=O)c34)cccc2o1 [Disodium Cromoglycate] | 12.1 ± 0.22 | -0.6 | -1.19 | 0.66 | -0.75 | -0.38 | -0.12 | -0.13 | 0.68 | -1.3 | -0.29 | -0.62 | -0.55 | -0.81 | 0.23 | -0.22 |
| C[C@H]1COc2c(N3CCN(C)CC3)c(F)cc3c(=O)c(C(=O)O)cn1c23 [Levofloxacin] | 12.4 ± 0.19 | 0 | -0.45 | -0.46 | -0.42 | -0.77 | -0.53 | -0.49 | -0.62 |  | -0.56 | -0.88 | -1.11 | -0.96 | 1.06 | -0.89 |
| CCCCOC(=O)c1ccc(O)cc1 [Butylparaben] | 12.3 ± 0.29 | -0.57 | -0.62 | -0.7 | -1.64 | -1.79 | -0.49 | -1.19 | -1.93 | -0.99 | -1.3 | -1.38 | -0.62 | 0.07 | 1.77 | -1.24 |
| COC(=O)C1=C(C)NC(C)=C(C(=O)OCC(C)C)C1c1ccccc1[N+](=O)[O-] (centres undefined) [Nisoldipine] | 12.2 ± 0.14 | 0.83 | 0.49 | -0.48 | 0.84 | -0.62 | 1.4 | 0.97 | 0.04 |  | 0.34 | 1.07 |  | 1.09 |  | 0.03 |
| CC(C)C(=O)c1c(C(C)C)nn2ccccc12 [Ibudilast] | 12.6 ± 0.22 | -0.62 | -0.54 |  | -1.02 | 0.04 | -0.43 | -1.12 | 0.99 | -0.96 | -0.65 | -0.38 | -0.2 | -0.23 | 0.24 |  |
| COC(=O)C1=C(C)NC(C)=C(C(=O)OCCN2CCN(C(c3ccccc3)c3ccccc3)CC2)C1c1cccc([N+](=O)[O-])c1 (centres undefined) [Manidipine 2HCl] | 12 ± 0.3 | 2.89 | 0.47 | -1.31 | 1.78 | -0.77 | 2.4 |  | 0.05 | 2.26 | 0.54 | 1.21 | 0.89 | 0.77 | -1.31 | -0.8 |
| O=C1CCc2cc(OCCCCc3nnnn3C3CCCCC3)ccc2N1 [Cilostazol] | 12.32 ± 0.082 | -0.68 | 0.75 |  | 0.02 | -0.63 | -0.83 | -0.41 |  | -0.05 | -0.44 | -0.31 |  |  | 0.97 | -0.9 |
| CC1(C)S[C@@H]2[C@H](NC(=O)[C@H](N)c3ccccc3)C(=O)N2[C@H]1C(=O)O [Ampicillin Trihydrate] | 12.4 ± 0.33 | -0.37 | 0.35 | -0.13 | 0.41 | -0.05 | 0.29 | -0.06 |  | -0.3 | -0.22 | 0.13 | 0.23 | -0.25 | 0.28 | -0.18 |
| C[C@@H](O)[C@H]1C(=O)N2C(C(=O)O)=C(S[C@@H]3CN[C@H](C(=O)Nc4cccc(C(=O)O)c4)C3)[C@H](C)[C@H]12 [Ertapenem sodium] | 11.9 ± 0.17 | 0.04 | -0.78 | -0.15 |  | -0.01 | -0.04 | -0.22 | -0.53 | 0.1 | -1.03 | 0 | -0.18 | -0.21 | 0.33 |  |
| CN(CCOc1ccc(NS(C)(=O)=O)cc1)CCc1ccc(NS(C)(=O)=O)cc1 [Dofetilide] | 12.4 ± 0.18 | -0.18 | -0.53 | 0.48 | -0.68 | 0.5 | 0.47 |  | 0.18 |  | -0.23 | 0.21 | -0.27 |  | 0.39 | 0.1 |
| C=C[C@]1(C)C[C@@H](OC(=O)CS[C@@H]2C[C@H]3CC[C@@H](C2)N3C)[C@]2(C)[C@H](C)CC[C@]3(CCC(=O)[C@H]32)[C@@H](C)[C@@H]1O [Retapamulin] | 12.42 ± 0.093 | -0.9 | -0.16 | 0.79 | -0.84 | 1.21 | 0.32 | -0.99 | 0.72 | -0.57 | 0.45 | 0.06 | 0.62 |  | -0.09 | 0.21 |
| COc1ccc([C@@H]2Sc3ccccc3N(CCN(C)C)C(=O)[C@@H]2OC(C)=O)cc1 [Diltiazem HCl] | 12.5 ± 0.27 | -0.12 | 0.4 |  | -0.4 | -0.4 | 0.01 | -0.74 | -0.1 | -0.78 | 0.03 | -0.36 | -0.24 | -0.3 | 0.76 | -0.21 |
